TRHR agonist-1: agonists of human TRH receptor. TRHR cells, calcium flux fluo-8, FDSS agonist mode. AID 493084. activation, % at 2 µM. 360,000 compounds, 0.18% hits. P34981
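In this calcium-flux screen, cells bearing human TRHR are dye-loaded with fluo-8, baselined for 10 cycles, then exposed to library compounds; positive kinetic calcium responses during the agonist phase mark hits, with TRH as control.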
TRHR enhancer-1: allosteric enhancers of human TRH receptor | P34981 | TRHR cells, fluo-8 calcium fluorescence, EC20 TRH enhancement | enhancement, % at 2 µM | 360,000 compounds, 0.66% hits | AID 493056; in the data active means enhancement above about 30%
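TRHR-expressing cells loaded with fluo-8 calcium dye were read kinetically (ex 480/em 530) during compound addition, then stimulated with an EC20 of TRH (10 nM final). Enhancement of the Gq-mediated intracellular calcium response was scored.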
D1 antagonist: antagonists of human D1 dopamine receptor; P21728; HEK293 TREx D1 cells, calcium flux, dopamine EC80; hits give low values; activity change, negative = inhibition, % at 10 µM; 360,000 compounds, 3.2% hits; AID 504652; in the data active means activity change below about -30%
Target sequence (P21728 whole entry, looked up): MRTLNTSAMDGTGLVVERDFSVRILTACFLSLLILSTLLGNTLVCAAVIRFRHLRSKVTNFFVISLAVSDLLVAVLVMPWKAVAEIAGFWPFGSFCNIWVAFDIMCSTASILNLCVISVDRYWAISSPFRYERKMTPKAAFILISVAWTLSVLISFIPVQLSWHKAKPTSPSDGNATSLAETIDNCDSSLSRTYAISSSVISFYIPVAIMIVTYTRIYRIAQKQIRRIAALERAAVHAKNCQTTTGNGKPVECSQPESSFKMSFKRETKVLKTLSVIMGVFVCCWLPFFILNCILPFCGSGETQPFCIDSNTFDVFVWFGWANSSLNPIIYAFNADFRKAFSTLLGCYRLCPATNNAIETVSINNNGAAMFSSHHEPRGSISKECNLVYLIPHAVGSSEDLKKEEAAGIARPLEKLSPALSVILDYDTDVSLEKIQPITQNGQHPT
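Inducible Hek293 Trex D1 cells (tetracycline, overnight, 30 C). Calcium dye 30–90 min RT. Antagonist mode: EC80 dopamine added after 180 s compound read.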
D1 ag: human D1 receptor agonism; P21728; HEK293 T-REx D1 cells, calcium flux, agonist mode; activation, % at 2 µM; 360,000 compounds, 1% hits; AID 504660
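Agonism was scored from calcium flux recorded over 180 s (1 read/s) after pintool compound addition, following a 10-cycle baseline. Cells were inducible force-coupled HEK293 TREx D1, plated overnight at 30 C and loaded with no-wash calcium dye.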
D1 potentiator: enhances dopamine response at the human D1 receptor; P21728; HEK293 TREx D1 cells, calcium flux, dopamine EC20 potentiation; potentiation, % at 10 µM; 360,000 compounds, 0.036% hits; in the data active means potentiation above about 30%
TRHR enhancer-2: human TRH receptor allosteric enhancement confirmation; shares compounds with TRHR enhancer-1; TRH receptor cell assay, enhancer confirmation qHTS; activity change, negative = inhibition, % at 46.1 µM; 970 tested, under 10 active; active means well fitted curve in the direction sought with a large enough effect; inconclusive means small, poorly fitted or top-dose-only effect, or another doubt; inactive means no such curve, though single readings can be large; an effect the other way counts as inactive or inconclusive;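 further: compound effect scored on response to added TRH at EC20 of 10 nM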
TRHR agonist-2: confirmation of human TRH receptor agonists. TRHR-expressing cells, agonist activation read-out. Potency, µM (doses to about 46.1 µM), hits mostly activators. shares compounds with TRHR enhancer-1. AID 493078. 970 compounds, 8% hits; active means well fitted curve in the direction sought with a large enough effect; inconclusive means small, poorly fitted or top-dose-only effect, or another doubt; inactive means no such curve, though single readings can be large; an effect the other way counts as inactive or inconclusive; further: nearly all actives have a fitted effect of over 75% in size
Hits are given with their value; n = inactive; u = inconclusive; x = no result shown. A selection: hits, their analogues and other compounds. The true share with any hit is near 4.7%. Unless noted, no stated cut-off is given here; in the data, active means activation above about 30%; inactive means the rest.

SMILES	TRHR agonist-1	TRHR enhancer-1	D1 antagonist	D1 ag	D1 potentiator	TRHR enhancer-2	TRHR agonist-2
c1ccc(Oc2ccc(-c3ccnc4ncnn34)cc2)cc1	n	48	n	n	n	n	n
CC(NC(=O)c1ccc(F)cc1)c1nc2ccccc2[nH]1 (stereo not given)	n	n	n	n	n	x	x
COc1cc(OC)c(OC)cc1/C=C1\Oc2cc(OS(C)(=O)=O)ccc2C1=O	37.6	n	n	52.6	n	n	u
COc1ccc(-c2cn3cccnc3n2)cc1NC(=O)COc1ccccc1	n	n	n	n	n	x	x
CCOc1ccc(C(=O)Nc2ccc(N3CCN(C)CC3)cc2)cc1[N+](=O)[O-]	n	62.9	n	n	n	n	n
O=C(NCc1ccc(F)cc1)c1c(O)c2cccc3c2n(c1=O)CCC3	n	n	n	n	n	x	x
O=C(Nc1ncccc1O)c1c(O)c2ccccc2[nH]c1=O	n	n	n	n	n	n	n
Cc1cccc(NC(=O)COc2cccc3c2CCN(C)C3=O)c1	n	n	n	n	n	x	x
Cc1ccccc1OCC(O)CN1CCN(c2ccc(Cl)cc2)CC1 (stereo not given)	n	51.1	n	n	n	n	n
COc1ccccc1OCCCCNCCO	n	n	n	n	n	x	x
Nc1ccc(C(=O)OCC(=O)NC(=O)c2ccccc2)cc1[N+](=O)[O-]	n	54.9	n	n	n	n	n
Cc1nn(C)c(C(=O)NC(=S)Nc2ccccc2Br)c1Cl	75.5	n	n	n	n	n	13µM
N#C/C(=C\c1coc2ccccc2c1=O)C(N)=S	n	n	n	n	n	x	x
Clc1ccc(-c2cnc(Oc3ccccc3)nc2)cc1	n	n	n	n	n	x	x
O=C(NNC(=O)c1ccncc1)Nc1cccc(C(F)(F)F)c1	n	n	n	n	n	x	x
O=C(CSc1nnc(-c2ccc(Cl)cc2)n1-c1ccc(Cl)cc1)N/N=C/c1ccco1	n	47.8	n	n	n	n	n
CCCc1cc(=O)oc2c(C)c(OCC(=O)NCCN3CCOCC3)ccc12	n	54.4	n	n	n	n	n
O=C(c1cc2ccccc2oc1=O)N1CCCCCCC1	n	56.4	n	n	n	n	n
Cc1cc(C(F)F)n2ncc(C(=O)NCc3ccccc3C(F)(F)F)c2n1	n	n	n	n	n	x	x
O=C(N/C(=C/c1ccc(Br)cc1)C(=O)N1CCOCC1)c1ccc(Br)o1	n	97.4	n	n	n	n	n
COc1ccccc1C(=O)Oc1ccc2c(c1)O/C(=C\c1ccncc1)C2=O	n	n	n	35.8	n	n	u
CCOC(=O)c1cc(-c2ccc(OC)cc2)n(CCC(=O)NCCc2ccc(OCC)c(OCC)c2)c1C	n	n	n	n	n	x	x
Cc1ccccc1OCC(O)CN1CCC(C)CC1 (stereo not given)	n	n	n	n	n	x	x
Cn1c(=O)n(C)c2cc(N3CCCCC3)c(NC(=O)c3ccc(C(C)(C)C)cc3)cc21	n	n	n	n	n	x	x
CCOC(=O)C1=C(C)NC(C)=C(C(=O)OCC)C1C(=O)OCC(N)=O	n	n	n	n	n	x	x
SMILES	TRHR agonist-1	TRHR enhancer-1	D1 antagonist	D1 ag	D1 potentiator	TRHR enhancer-2	TRHR agonist-2
COc1ccc(C)cc1NC(=O)CSc1nc(=O)n(Cc2ccncc2)c2c1CCC2	n	n	x	n	n	x	x
Cc1ccc(Cn2c(C(=O)O)c(CNCc3ccc(OC(C)C)cc3)c3ccc(C)cc32)cc1	n	n	n	n	n	x	x
Cc1c(Cl)cccc1NC(=O)Cn1cnc2nc3c(cc2c1=O)CCCC3	n	n	n	n	n	x	x
Cc1nc2ccc(NC(=O)c3ccc(Cl)c([N+](=O)[O-])c3)cc2s1	n	n	n	n	n	x	x
CCOC(=O)C(=O)Nc1ccc(F)cc1	n	n	n	n	n	x	x
COCCCNC(=O)CSc1nc2cc(S(=O)(=O)N3CCCCC3)ccc2o1	n	n	n	n	n	x	x
Cc1[nH]c2ccccc2c1/C=N/Nc1nc(Nc2ccccc2)nc(N2CCOCC2)n1	n	55.0	n	n	n	n	n
COc1ccc(C(C)=O)cc1Cn1nc(C)c([N+](=O)[O-])c1C	n	n	n	n	n	x	x
Cc1[nH]n(-c2ccccc2)c(=O)c1C=NC1CCCCC1	n	43.9	n	n	n	n	n
CN(C)CCSc1nc(-c2ccccc2)nc2c1COC(C)(C)C2	n	46.4	x	n	n	n	n
CCO[C@H]1OC(C(=O)N2CCN(Cc3ccc4c(c3)OCO4)CC2)=C[C@@H](c2ccc(Br)cc2)[C@@H]1CCCO	n	49	n	n	n	n	n
CCOC(=O)c1ccc(COc2ccc(C(C)C)cc2)o1	n	n	n	n	n	x	x
COc1cc(-c2nc3nc[nH]n3c2Nc2ccc(C(C)C)cc2)ccc1O	n	n	n	n	n	x	x
CC(NCCC1(C(C)C)CCOC(C)(C)C1)c1cccs1 (stereo not given)	n	52	n	n	n	n	n
COc1cccc(-n2c(=O)c3sc4ccccc4c3n(CC(=O)Nc3ccc(F)cc3F)c2=O)c1	n	n	n	n	n	x	x
CCOc1ccc(OCC)c(NC(=O)c2csc3c2CCCC3)c1	n	n	n	n	n	x	x
CCCCCN(C(=O)COC(=O)c1ccc(Br)o1)c1c(N)n(CCCC)c(=O)[nH]c1=O	n	n	n	n	n	x	x
CCc1cc2c(cc3c(=O)n(CC(=O)N4CCCCC4)nc(CC)n32)s1	n	n	n	n	n	x	x
O=C(Cn1ncc2c(=O)oc3ccccc3c21)NCc1ccc(Cl)cc1	n	n	n	n	n	x	x
COc1cccc(SCC2(O)CCN(C(=O)c3ccc(Cl)cc3)CC2)c1	n	59	n	n	n	n	n
COC(=O)CN1C(=O)CSc2ccc(S(=O)(=O)Nc3cccc(C)c3)cc21	n	n	n	n	n	x	x
CCOCc1c(C(=O)Nc2ccccc2N2CCN(C)CC2)oc2ccccc12	n	44	n	n	n	n	n
CCCC(=O)NCCCc1nc2ccccc2n1C(C)C	n	46.7	n	n	n	n	n
O=C(NCC1(N2CCOCC2)CCCCC1)c1cccc(S(=O)(=O)Nc2ccc(F)cc2)c1	n	n	n	n	n	x	x
COc1cnc(-c2ccccc2)nc1Oc1cccc(C)c1	n	59	n	n	n	n	n
O=C(NCc1ccccc1Br)c1cnc2sc(N3CCCCCC3)nn2c1=O	n	n	n	n	n	x	x
CS(=O)(=O)N1CCN(c2ccc(NC(=S)NC(=O)c3cccs3)cc2)CC1	n	44.1	n	n	n	n	n
CCOc1cc(/C=C/C(=O)Nc2ccc(C(=O)NCCN(CC)CC)cc2)ccc1OCC(C)C	n	42	-41	n	n	n	n
